Among the data in ChEMBL document CHEMBL2218924, “A broad activity screen in support of a chemogenomic map for kinase signalling research and drug discovery” (Biochem J, 2013) are residual activity values, retold here.

For assay [1], the target named is ALK tyrosine kinase receptor (Homo sapiens) (UniProt Q9UM73). The conditions noted are these: at 10 µM.
For assay [2], the target named is T1, Activin receptor type-1B (Homo sapiens) (UniProt P36896).
T1 sequence (whole entry): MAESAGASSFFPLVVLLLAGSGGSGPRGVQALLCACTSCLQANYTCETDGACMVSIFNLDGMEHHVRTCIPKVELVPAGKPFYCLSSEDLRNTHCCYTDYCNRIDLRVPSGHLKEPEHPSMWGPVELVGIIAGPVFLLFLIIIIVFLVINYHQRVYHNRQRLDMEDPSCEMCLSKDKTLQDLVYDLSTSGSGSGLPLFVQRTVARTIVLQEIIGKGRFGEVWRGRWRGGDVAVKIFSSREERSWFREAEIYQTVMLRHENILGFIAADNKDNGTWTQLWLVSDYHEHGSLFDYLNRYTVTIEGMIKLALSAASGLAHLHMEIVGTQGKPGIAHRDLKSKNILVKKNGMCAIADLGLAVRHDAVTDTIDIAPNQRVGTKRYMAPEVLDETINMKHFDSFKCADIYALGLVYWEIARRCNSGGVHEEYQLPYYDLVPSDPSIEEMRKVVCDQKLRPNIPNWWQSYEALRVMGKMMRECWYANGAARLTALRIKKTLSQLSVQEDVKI
To be noted: at 10 µM.

For assay [3], the target named is T2, Mitogen-activated protein kinase kinase kinase 5 (Homo sapiens) (UniProt Q99683).
T2 sequence (whole entry): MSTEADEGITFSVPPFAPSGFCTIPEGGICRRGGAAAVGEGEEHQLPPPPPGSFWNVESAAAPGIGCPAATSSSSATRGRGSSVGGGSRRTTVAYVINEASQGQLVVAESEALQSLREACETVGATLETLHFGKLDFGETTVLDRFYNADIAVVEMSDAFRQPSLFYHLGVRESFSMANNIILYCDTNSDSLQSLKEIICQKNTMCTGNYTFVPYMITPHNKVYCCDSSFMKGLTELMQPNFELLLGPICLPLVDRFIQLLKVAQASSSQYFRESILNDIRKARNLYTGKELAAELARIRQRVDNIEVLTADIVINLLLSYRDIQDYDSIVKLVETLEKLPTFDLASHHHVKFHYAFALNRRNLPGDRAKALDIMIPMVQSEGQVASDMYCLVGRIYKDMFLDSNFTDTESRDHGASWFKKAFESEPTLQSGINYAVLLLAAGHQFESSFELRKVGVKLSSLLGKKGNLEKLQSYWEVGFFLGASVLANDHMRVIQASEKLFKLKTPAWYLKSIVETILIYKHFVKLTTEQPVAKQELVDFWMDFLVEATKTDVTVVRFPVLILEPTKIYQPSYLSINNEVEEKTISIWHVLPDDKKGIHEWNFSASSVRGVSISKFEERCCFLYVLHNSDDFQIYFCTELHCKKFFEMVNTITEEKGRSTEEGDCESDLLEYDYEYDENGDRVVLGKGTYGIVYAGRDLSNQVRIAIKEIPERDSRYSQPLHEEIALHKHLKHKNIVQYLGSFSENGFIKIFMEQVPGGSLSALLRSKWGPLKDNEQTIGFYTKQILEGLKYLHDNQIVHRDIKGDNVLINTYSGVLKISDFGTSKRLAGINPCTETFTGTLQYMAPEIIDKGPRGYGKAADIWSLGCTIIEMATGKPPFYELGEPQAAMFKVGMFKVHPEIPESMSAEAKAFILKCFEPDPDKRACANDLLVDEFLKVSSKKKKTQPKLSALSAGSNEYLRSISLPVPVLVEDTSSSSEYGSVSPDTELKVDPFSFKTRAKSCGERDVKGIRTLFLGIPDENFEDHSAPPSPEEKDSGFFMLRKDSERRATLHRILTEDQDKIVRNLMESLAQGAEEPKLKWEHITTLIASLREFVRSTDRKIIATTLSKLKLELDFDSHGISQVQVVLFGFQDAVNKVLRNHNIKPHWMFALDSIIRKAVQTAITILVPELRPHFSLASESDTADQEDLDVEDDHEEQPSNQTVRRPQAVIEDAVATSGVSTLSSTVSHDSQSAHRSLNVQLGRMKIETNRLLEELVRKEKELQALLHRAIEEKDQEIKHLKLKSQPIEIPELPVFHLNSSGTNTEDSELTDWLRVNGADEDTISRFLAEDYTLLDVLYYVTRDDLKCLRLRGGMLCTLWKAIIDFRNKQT
The conditions noted are these: at 1 µM.

Assay [4] concerns the target Platelet-derived growth factor receptor beta (Homo sapiens) (UniProt P09619). The conditions noted are these: at 1 µM.
The target is the same in assay [5]. The conditions noted are these: at 10 µM.
Assay [6] concerns the target RAC-gamma serine/threonine-protein kinase (Homo sapiens) (UniProt Q9Y243). To be noted: at 10 µM.
In assay [7] the target is cAMP-dependent protein kinase catalytic subunit alpha (Homo sapiens) (UniProt P17612). To be noted: at 1 µM.
Assay [8] has as its target T1, Activin receptor type-1B (Homo sapiens). To be noted: at 1 µM.
Assay [9] deals with T3, AMP-activated protein kinase (AMPK) alpha-1/beta-1/gamma-1 (Homo sapiens) (UniProt P54619+Q9Y478+Q13131). The conditions noted are these: at 1 µM.
T3 sequence (P54619 whole entry): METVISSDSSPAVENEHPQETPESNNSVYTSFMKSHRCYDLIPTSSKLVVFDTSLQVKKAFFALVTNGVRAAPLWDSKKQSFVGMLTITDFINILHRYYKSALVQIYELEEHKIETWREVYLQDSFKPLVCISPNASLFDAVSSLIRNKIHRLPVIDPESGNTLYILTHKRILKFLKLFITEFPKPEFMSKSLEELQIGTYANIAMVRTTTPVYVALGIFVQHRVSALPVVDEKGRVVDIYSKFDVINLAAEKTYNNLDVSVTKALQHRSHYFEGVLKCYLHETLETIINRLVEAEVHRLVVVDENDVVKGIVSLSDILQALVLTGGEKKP
T3 sequence (Q13131 whole entry partner): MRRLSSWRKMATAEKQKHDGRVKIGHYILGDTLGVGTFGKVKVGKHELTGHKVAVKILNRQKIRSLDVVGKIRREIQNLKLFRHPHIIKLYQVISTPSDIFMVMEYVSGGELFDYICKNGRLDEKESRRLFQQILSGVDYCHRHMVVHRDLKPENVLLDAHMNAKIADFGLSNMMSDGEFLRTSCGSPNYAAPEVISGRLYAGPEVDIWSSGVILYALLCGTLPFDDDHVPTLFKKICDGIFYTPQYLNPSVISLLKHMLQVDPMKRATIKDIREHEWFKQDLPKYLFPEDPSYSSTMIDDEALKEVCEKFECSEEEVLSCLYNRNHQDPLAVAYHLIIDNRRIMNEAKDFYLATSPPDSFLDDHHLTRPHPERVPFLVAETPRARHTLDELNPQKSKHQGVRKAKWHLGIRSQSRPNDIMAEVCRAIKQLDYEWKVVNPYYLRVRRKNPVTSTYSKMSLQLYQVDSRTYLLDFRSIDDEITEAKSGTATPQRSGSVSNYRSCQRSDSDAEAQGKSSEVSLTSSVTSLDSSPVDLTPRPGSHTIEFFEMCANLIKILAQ
T3 sequence (Q9Y478 2-270 partner limits assumed): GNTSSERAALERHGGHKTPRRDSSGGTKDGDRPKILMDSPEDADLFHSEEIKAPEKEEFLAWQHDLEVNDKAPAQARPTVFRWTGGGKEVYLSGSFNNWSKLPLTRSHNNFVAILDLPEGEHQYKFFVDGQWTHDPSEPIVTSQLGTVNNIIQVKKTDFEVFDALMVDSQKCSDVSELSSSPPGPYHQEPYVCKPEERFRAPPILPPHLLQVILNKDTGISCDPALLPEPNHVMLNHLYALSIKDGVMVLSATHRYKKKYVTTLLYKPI
Assay [10] has as its target T3, AMP-activated protein kinase (AMPK) alpha-1/beta-1/gamma-1 (Homo sapiens). To be noted: at 10 µM.
In assay [11] the target is T4, NUAK family SNF1-like kinase 1 (Homo sapiens) (UniProt O60285).
T4 sequence (whole entry): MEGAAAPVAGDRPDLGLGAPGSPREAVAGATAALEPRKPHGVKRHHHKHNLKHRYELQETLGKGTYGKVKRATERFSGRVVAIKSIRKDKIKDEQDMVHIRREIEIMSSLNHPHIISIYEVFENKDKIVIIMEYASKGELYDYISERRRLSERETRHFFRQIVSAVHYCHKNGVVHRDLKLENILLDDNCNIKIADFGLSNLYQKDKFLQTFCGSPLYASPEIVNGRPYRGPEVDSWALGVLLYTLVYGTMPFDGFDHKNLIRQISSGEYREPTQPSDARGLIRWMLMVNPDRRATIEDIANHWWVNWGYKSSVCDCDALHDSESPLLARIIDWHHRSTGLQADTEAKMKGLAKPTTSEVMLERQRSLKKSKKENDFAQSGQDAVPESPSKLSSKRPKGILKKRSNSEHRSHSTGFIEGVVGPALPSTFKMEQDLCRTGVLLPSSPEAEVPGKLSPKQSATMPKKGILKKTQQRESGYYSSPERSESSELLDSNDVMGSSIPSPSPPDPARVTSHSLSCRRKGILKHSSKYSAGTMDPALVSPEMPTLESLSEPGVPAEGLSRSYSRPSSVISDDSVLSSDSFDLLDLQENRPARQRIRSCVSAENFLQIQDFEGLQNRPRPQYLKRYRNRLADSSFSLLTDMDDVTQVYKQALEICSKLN
To be noted: at 1 µM.

Assay [12] concerns the target T4, NUAK family SNF1-like kinase 1 (Homo sapiens). The conditions noted are these: at 10 µM.
Assay [13] has as its target Platelet-derived growth factor receptor alpha (Homo sapiens) (UniProt P16234). To be noted: at 1 µM.
Assay [14] has the same target. To be noted: at 10 µM.
For assay [15], the target named is RAC-gamma serine/threonine-protein kinase (Homo sapiens) (UniProt Q9Y243). To be noted: at 1 µM.
RAC-gamma serine/threonine-protein kinase (Homo sapiens), sequence (Q9Y243 whole entry): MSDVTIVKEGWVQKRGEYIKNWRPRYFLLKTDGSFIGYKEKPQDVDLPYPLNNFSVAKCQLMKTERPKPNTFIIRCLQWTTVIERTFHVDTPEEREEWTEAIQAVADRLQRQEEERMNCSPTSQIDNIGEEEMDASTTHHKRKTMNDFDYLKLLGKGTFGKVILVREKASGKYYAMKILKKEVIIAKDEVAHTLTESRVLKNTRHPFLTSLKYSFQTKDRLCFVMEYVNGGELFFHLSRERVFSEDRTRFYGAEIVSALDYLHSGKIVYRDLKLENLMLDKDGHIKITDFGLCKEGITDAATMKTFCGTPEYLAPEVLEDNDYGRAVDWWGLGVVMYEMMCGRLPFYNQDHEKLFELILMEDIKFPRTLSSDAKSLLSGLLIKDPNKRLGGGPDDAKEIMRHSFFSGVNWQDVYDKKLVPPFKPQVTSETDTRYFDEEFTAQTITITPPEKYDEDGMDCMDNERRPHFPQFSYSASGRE
Assay [16] deals with T5, AMP-activated protein kinase, AMPK (Homo sapiens) (UniProt P54646+O43741+P54619+Q9UGJ0+Q9Y478+Q13131+Q9UGI9). To be noted: at 1 µM.
In assay [17] the target is T5, AMP-activated protein kinase, AMPK (Homo sapiens). The conditions noted are these: at 10 µM.
Assay [18] deals with T6, 3-phosphoinositide-dependent protein kinase 1 (Homo sapiens) (UniProt O15530).
T6 sequence (whole entry): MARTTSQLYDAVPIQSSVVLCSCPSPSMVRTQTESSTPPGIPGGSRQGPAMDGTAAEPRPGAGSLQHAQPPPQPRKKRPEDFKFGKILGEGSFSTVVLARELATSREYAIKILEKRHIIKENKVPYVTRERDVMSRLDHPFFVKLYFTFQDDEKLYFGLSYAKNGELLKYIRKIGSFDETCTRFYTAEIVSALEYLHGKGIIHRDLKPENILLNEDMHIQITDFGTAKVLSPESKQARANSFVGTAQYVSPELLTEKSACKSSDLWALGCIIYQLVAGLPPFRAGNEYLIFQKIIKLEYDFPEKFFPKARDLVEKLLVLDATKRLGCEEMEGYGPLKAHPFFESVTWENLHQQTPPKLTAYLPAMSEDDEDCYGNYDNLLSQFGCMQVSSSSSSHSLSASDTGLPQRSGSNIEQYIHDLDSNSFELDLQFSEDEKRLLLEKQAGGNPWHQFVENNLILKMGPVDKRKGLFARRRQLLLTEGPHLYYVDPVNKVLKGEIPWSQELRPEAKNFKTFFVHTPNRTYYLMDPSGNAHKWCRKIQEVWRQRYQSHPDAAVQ
To be noted: at 1 µM.

Assay [19] addresses T6, 3-phosphoinositide-dependent protein kinase 1 (Homo sapiens). To be noted: at 10 µM.
The target of assay [20] is cAMP-dependent protein kinase catalytic subunit alpha (Homo sapiens) (UniProt P17612). To be noted: at 10 µM.

Platelet-derived growth factor receptor alpha (Homo sapiens), sequence (P16234 whole entry): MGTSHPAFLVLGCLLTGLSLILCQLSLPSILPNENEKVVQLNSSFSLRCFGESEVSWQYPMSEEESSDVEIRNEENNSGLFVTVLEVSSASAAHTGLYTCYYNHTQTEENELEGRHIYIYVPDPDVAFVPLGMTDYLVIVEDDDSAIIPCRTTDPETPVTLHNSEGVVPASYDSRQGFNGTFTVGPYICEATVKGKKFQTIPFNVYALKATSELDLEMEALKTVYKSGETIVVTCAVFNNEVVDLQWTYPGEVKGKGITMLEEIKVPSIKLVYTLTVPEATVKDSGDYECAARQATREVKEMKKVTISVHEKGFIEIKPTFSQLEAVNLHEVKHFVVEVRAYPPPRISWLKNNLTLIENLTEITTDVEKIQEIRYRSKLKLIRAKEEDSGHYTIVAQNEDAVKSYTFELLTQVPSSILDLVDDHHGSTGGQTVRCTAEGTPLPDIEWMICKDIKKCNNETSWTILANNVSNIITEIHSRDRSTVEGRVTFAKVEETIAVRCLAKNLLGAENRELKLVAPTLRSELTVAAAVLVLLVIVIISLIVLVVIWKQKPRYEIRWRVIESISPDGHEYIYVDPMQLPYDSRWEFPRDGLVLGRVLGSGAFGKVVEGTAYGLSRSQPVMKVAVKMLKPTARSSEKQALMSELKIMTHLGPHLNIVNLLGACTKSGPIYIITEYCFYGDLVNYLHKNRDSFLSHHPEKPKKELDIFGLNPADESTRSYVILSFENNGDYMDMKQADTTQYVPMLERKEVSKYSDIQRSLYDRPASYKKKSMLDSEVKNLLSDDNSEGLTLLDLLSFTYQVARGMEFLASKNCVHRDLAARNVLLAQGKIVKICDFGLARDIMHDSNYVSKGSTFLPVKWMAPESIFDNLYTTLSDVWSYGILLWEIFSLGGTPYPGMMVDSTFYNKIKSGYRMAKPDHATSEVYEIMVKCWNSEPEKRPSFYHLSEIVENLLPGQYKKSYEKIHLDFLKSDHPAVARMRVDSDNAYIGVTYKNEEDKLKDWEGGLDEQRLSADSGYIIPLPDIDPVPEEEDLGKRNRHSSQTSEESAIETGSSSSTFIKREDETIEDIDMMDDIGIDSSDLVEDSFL
Platelet-derived growth factor receptor beta (Homo sapiens), sequence (P09619 whole entry): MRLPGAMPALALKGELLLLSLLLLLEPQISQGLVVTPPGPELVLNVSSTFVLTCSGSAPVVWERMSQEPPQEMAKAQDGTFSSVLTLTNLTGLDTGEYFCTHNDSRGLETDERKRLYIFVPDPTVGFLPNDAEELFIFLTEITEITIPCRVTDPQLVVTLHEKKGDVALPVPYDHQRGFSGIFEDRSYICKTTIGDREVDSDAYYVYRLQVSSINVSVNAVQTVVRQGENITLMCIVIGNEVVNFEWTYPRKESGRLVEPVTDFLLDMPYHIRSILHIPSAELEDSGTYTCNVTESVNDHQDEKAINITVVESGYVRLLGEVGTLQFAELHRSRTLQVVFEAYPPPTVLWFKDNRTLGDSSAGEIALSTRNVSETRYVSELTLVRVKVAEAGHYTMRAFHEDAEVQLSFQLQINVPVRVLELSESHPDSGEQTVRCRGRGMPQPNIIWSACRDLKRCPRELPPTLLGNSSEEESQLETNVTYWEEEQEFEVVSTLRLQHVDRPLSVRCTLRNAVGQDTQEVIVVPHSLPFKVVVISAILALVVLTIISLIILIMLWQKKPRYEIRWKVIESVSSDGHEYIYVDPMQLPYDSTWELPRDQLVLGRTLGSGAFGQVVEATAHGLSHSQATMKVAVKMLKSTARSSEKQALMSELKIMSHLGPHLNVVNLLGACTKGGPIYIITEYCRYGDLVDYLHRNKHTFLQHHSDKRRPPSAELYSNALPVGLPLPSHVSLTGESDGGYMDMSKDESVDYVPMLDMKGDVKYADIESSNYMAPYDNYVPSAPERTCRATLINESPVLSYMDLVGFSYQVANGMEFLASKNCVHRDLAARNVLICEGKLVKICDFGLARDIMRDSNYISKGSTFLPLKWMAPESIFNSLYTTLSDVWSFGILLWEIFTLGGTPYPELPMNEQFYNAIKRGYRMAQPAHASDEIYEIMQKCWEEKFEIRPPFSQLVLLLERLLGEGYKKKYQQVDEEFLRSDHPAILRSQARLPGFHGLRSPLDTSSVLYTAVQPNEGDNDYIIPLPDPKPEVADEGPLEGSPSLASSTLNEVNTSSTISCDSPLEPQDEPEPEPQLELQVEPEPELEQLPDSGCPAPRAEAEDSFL

Take `O=c1c(-c2ccc(F)cc2)c(-c2ccncc2)[nH]n1-c1ccc(Cl)cc1`: the residual activity in [1] turned out to be 65%; in [2], 22%; in assay [3] it was 100%; in assay [4], 100%; in assay [5] it was 99%; in [6], 65%.

For the compound `COc1ccc(CNC(=O)Nc2ncc([N+](=O)[O-])s2)cc1`, the residual activity in [1] is 64%; in assay [2], 109%; in assay [4], 101%; in assay [5] it was 100%; in assay [7], 109%.

Consider `COc1cc2nccc(Oc3ccc(NC(=S)NC(=O)c4ccccc4C)cc3)c2cc1OC`, for which the residual activity in [1] came out at 47%; in assay [8], 126%; in assay [2], 96%; in assay [9] it was 88%; in [10], 70%; in assay [11] it was 81%. Moreover, the residual activity came out at 74% in assay [12]; 88% in [3]; 7% in assay [13]; 2% in assay [14]; 31% in assay [4]; 9% in assay [5]. Further, the results for the residual activity in [7], in assay [15] and in assay [6] were 90%, 94% and 72%, respectively.

For the compound `CCOc1nc(NC(=O)Cc2cc(OC)ccc2OC)cc(N)c1C#N`, the residual activity in assay [1] was 69%.

For `CCCCc1c(-c2ccc(OC)cc2)[nH]c2nccnc12`, the residual activity turned out to be 31% in assay [1]; 81% in assay [8]; 39% in [2]; 82% in assay [9]; 74% in [16]; 92% in assay [17]. Besides, the residual activity in assay [11] amounted to 15%; in assay [12], 22%; in assay [13] it was 105%; in assay [14], 111%; in [4] it was 104%; in assay [5], 105%. The residual activity turned out to be 70% in assay [18], 65% in assay [19], 86% in [7] and 119% in assay [15].

For `Nc1ncnc2[nH]nc(Nc3ccc(F)cc3)c12`, the residual activity in assay [1] was 67%; in assay [8] it was 114%; in assay [2] it was 77%; in assay [9] it was 100%; in assay [10] it was 69%; in [16], 99%. The residual activity in [17] is 65%; in [11] it was 98%; in [12] it was 90%; in assay [13] it was 105%; in assay [14], 111%; in assay [4] it was 107%. In addition, the residual activity in assay [5] amounted to 109%; in assay [18] it was 92%; in assay [19], 40%; in assay [20], 77%; in [6], 71%.

For `O=C(O)/C=C/c1cc(Br)c(Br)c(Br)c1Br`, the residual activity was 87% in assay [1]; 85% in assay [2]; 101% in [9]; 56% in assay [10]; 94% in [16]; 76% in [17]. Besides, the residual activity in [11] was determined as 102%; in assay [12], 94%; in assay [3] it was 98%; in assay [13], 100%; in assay [14] it was 103%; in assay [18] it was 107%. The residual activity in assay [19] was 99%; in [7] it was 96%; in [20], 71%; in [15], 105%; in assay [6], 61%.

Turning to `Nc1nc(Nc2ccc(S(N)(=O)=O)cc2)nn1C(=O)c1c(F)cccc1F`, the residual activity is 38% in assay [1]; 100% in [8]; 47% in [2]; 58% in assay [9]; 11% in [10]; 47% in [16]. Also, the residual activity in assay [17] was determined as 15%; in [11] it was 4%; in [12], 7%; in [3], 102%; in assay [4] it was 108%; in assay [5] it was 82%. In addition, the residual activity was 68% in [18], 21% in assay [19] and 110% in [15].
